PrP UTR inh: suppresses PrP 5' UTR mRNA reporter expression; cell-based PrP 5' UTR mRNA reporter, plate reader; inhibition, % (test concentration not listed); 0.35% of 340,000 active; AID 488862; in the data active means inhibition above about 52%; further: 0 = median of the neutral control wells
PfHsp40 yeast: restores yeast growth despite PfHsp40 toxicity; S. cerevisiae expressing PfHsp40, growth rescue, ATP luminescence; growth rescue, % at 12.5 µM; 0.68% of 340,000 active; in the data active means growth rescue above about 28%, passing the limit was not always enough; inconclusive means no clear call, values can overlap the other calls;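 further: yeast W303a lacking pdr1 and pdr3 grown in galactose medium; growth measured after three days at 30 °C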
ugtP null kill: growth inhibition of S. aureus ugtP deletion strain | S. aureus RN4220 ugtP deletion, OD600 growth, 16 h | growth inhibition, % (test concentration not listed) | 0.54% of 330,000 active; in the data active means growth inhibition above about 68%;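 further: plate controls were untreated wells for no effect and antibiotic for full effect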
TcdB inh: TcdB glycohydrolase inhibition; 0.24% of 350,000 active; inhibition, % at 9.99 µM; TcdB glycohydrolase enzymatic assay, plate reader; in the data active means inhibition above about 10%
Sa RN4220 lethal: kills Staphylococcus aureus RN4220; inhibition, % (no concentration beside the values); S. aureus RN4220 growth, OD600, 16 h; AID 1259311; 0.33% of 330,000 active; in the data active means inhibition above about 85%;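 further: plate controls were untreated cells for no effect and reference antibiotic for full effect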
An asterisk follows results filed as active; ? = inconclusive; nt = no result shown. In the library only some 1.2% were active in any assay of this set; here they are far more common.

SMILES | PrP UTR inh | PfHsp40 yeast | ugtP null kill | TcdB inh | Sa RN4220 lethal
O=C(COC(=O)c1cc(=O)[nH]c2ccccc12)c1ccccc1 | -19.9 | -1.0 | 2.4 | 1.4 | 3.6
CCOC(=O)c1c(NC(=O)CSc2nnc(Cc3ccccc3)o2)sc(C)c1C | -11.4 | 3.2 | 97.8* | nt | 19.3
c1cncc(CSc2ccc(-c3cccnc3)nn2)c1 | -5.6 | -0.1 | 4.0 | 0.5 | 6.7
COC(=O)C1=C(c2ccc(F)cc2OCc2ccccc2)C[C@@H]2CC[C@H]1N2C(=O)NCCOc1ccccc1 | -22.6 | 4.2 | nt | 10.3* | nt
COc1ccc(CS(=O)(=O)/C(Cl)=C(/Cl)C(=O)Nc2ccc(OC)nc2)cc1 | 47.9 | 0.1 | 100.3* | nt | 25.8
C[C@H]1CC[C@@]2(C)[C@@H](CC[C@@H]3[C@@H]2CC[C@]2(C)[C@@H](O)CC[C@@H]32)C1 | -8.0 | 0.5 | 99.2* | 1.0 | 93.7*
CCNC(=O)C[C@H]1CC[C@@H]2[C@@H](COc3ccc(NC(C)=O)cc3C(=O)N2C)O1 | nt | nt | nt | 25.0* | nt
O=C(CN1CCN(Cc2ccccc2Cl)CC1)NN=C/C=C/c1ccco1 | nt | nt | -1.9 | nt | 0.0
C[C@@H](CSc1ccc(Br)cc1)CN1CC[C@H](NC(=O)OCc2ccccc2)CCC1=O | -21.9 | 12.6 | nt | 0.2 | nt
O=C(NN=Cc1cc2c(cc1[N+](=O)[O-])OCO2)c1ccc2c(c1)OCO2 | nt | nt | 2.5 | nt | 4.9
CN(C)CCCNC(=O)c1ccc(-c2nc(-c3ccc(Cl)cc3)cs2)cc1 | -23.7 | 3.7 | 84.2* | nt | 31.7
CCOc1ccc(C(=O)C(CN2CCOCC2)c2ccccc2)cc1 (stereo not drawn) | -20.5 | ? | 34.6 | nt | 16.1
CCCCCCCc1ccc(-c2ccc(O)cc2)nc1 | -50.9 | 253.4* | 44.9 | 0.1 | 10.8
CCCc1cc(=O)[nH]c(N=C(N)Nc2ccccc2)n1 | nt | nt | 1.0 | nt | 5.2
C[C@@H]1CCCCO[C@H](CN(C)S(=O)(=O)c2ccc(F)cc2)[C@@H](C)CN([C@H](C)CO)C(=O)c2cc(NC(=O)Nc3cccc4ccccc34)ccc2O1 | nt | nt | nt | 0.3 | nt
CCCc1ccc(C(C)NC(=S)NC2CCCCC2)cc1 (stereo not drawn) | -3.1 | 159.4* | -26.2 | 1.5 | -13.1
Cc1ccc2ccc(C(Nc3ccccn3)c3ccccc3)c(O)c2n1 (stereo not drawn) | -25.8 | -0.7 | 8.0 | 1.2 | 4.7
Cc1ccc(NC(=O)c2cc3ccccc3o2)cc1S(=O)(=O)N(C)C | -97.7 | 0.9 | -8.8 | nt | 2.7
C[C@@H]1CN([C@@H](C)CO)C(=O)c2cc(C3=CCCC3)cnc2O[C@H]1CN(C)C(=O)NC1CCCC1 | nt | nt | nt | -1.8 | nt
O=C(CSc1nc2ccccc2s1)N/N=C/c1cc([N+](=O)[O-])ccc1O | -19.6 | 189.9* | nt | -0.2 | nt
CN1C(=O)c2cc(NS(=O)(=O)c3ccc(Cl)cc3)ccc2OC[C@@H]2O[C@@H](CC(=O)O)CC[C@@H]21 | nt | nt | nt | -0.3 | nt
CCCN1[C@H](C(=O)NC2CCCC2)[C@@H](CO)[C@@H]2Cn3c(ccc(-c4cccnc4)c3=O)[C@@H]21 | nt | nt | nt | -1.7 | nt
CC(=O)OCC1=C(C(=O)O)N2C(=O)C(NC(=O)C(C)Cn3nc(C)c(Cl)c3C)C2SC1 (stereo not drawn) | -24.6 | -1.2 | 100.7* | -0.5 | 100.3*
COc1ccc(NC(=O)/C(Cl)=C(/Cl)S(=O)Cc2ccccc2)cn1 (stereo not drawn) | 27.2 | 0.0 | 87.8* | nt | 51.1
Cc1onc(-c2c(F)cccc2Cl)c1C(=O)NC1C(=O)N2C1SC(C)(C)C2C(=O)O (stereo not drawn) | nt | nt | 100.3* | nt | 100.5*
SMILES | PrP UTR inh | PfHsp40 yeast | ugtP null kill | TcdB inh | Sa RN4220 lethal
Cc1ccc(-n2nnnc2SCC(=O)N2CCc3ccccc3C2)c(C)c1 | nt | 70.6* | 12.0 | nt | -2.1
COCc1cc(Sc2cccc(Cl)c2Cl)nc(-c2ccccc2)n1 | -11.8 | -1.5 | 91.2* | nt | -11.0
CCCCCc1ccc(-c2ccc(/C=C/C(=O)O)cc2)nc1 | 46.0 | -0.4 | 15.7 | nt | 16.7
CC(=O)Nc1ccc(O)cc1 | -17.4 | 0.5 | 9.4 | 24.5* | 1.0
COc1c2c(cc(O)c1C(C)=O)OC(C)(C)C=C2 | -14.6 | -0.4 | 16.8 | 1.1 | 8.3
CO[C@@H](CN(C)C(=O)c1ccccc1F)[C@H](C)CN([C@@H](C)CO)S(=O)(=O)c1ccc(C)cc1 | nt | nt | nt | 0.3 | nt
CCc1ccccc1NC(=O)C1CCCN1S(=O)(=O)c1ccc(-c2ccc(=O)[nH]n2)s1 (stereo not drawn) | -12.5 | -0.7 | 88.3* | 0.4 | 95.6*
CCCNC(=O)C[C@H]1CC[C@@H]2[C@@H](COc3ccc(NC(=O)c4ccc5c(c4)OCO5)cc3C(=O)N2C)O1 | nt | nt | nt | 11.6* | nt
O=C1NN(c2ccc(F)c(Cl)c2)C(=O)/C1=C\c1cccc(OC(=O)c2cccs2)c1 | -9.6 | 85.4* | -0.7 | nt | 0.6
CCCCCCC1CC(C(C)=NNC(N)=O)OC1=O (stereo not drawn) | nt | nt | 0.8 | nt | 1.4
Cc1nn(-c2ccccc2)c2c1C(c1ccc([N+](=O)[O-])cc1)N1C(=N2)C(=O)Nc2ccccc21 (stereo not drawn) | -13.3 | -0.8 | 6.8 | 0.2 | -0.9
NNc1ccc2c(C(F)(F)F)cc(C(F)(F)F)nc2n1 | -22.7 | -0.6 | 15.1 | -7.5 | 24.8
C[C@H]1CN([C@@H](C)CO)C(=O)c2cc(C#Cc3ccccn3)cnc2O[C@H]1CN(C)C(=O)CCN1CCCCC1 | nt | nt | nt | -0.4 | nt
COc1ccc(C=c2sc(=CC(=O)c3ccc(C)cc3)[nH]c2=O)c(OC)c1 | nt | nt | 88.6* | nt | -4.2
Clc1ccc2[nH]c(-c3ccccc3)cc2c1 | -107.9 | 65.4* | 64.3 | nt | -8.7
O=C(CNC(=O)c1ccc(Br)o1)NCc1ccc(Cl)cc1Cl | -3.5 | 52.3* | -0.9 | -2.6 | 0.0
O=c1cc(-c2ccccc2Cl)oc2ccc([N+](=O)[O-])c(O)c12 | -13.9 | 7.6 | 99.7* | 2.0 | 99.1*
Cc1c(C2(O)CCCCC2)[nH]c2ccc(C(F)(F)F)cc12 | -15.6 | 287.2* | nt | 2.0 | nt
c1ccc(-c2ccc(C(c3ccccc3)n3ccnc3)cc2)cc1 (stereo not drawn) | 1.3 | 175.7* | 38.6 | 1.2 | 28.8
CCCNC(=O)[C@@H]1[C@@H](CO)[C@@H]2Cn3c(ccc(-c4ccccc4)c3=O)[C@H]1N2C(=O)CC1CC1 | nt | nt | nt | -2.6 | nt
Cn1c(SCc2ccccc2)nc(C(F)(F)F)cc1=O | 0.5 | 0.2 | -5.7 | 0.5 | 11.5
COc1ccc(NC(=O)c2nc[nH]c2C(=O)NC(C)C(=O)OC(C)(C)C)cc1 (stereo not drawn) | nt | nt | 4.0 | nt | 4.9
Nc1ccc2nc(-c3ccccc3)[nH]c2c1 | -53.5 | 0.1 | -0.7 | nt | 1.6
COc1ccc(NC(=O)c2nc[nH]c2C(=O)N[C@@H](CC(C)C)C(=O)OC(C)(C)C)cc1 | -6.6 | 27.4* | nt | 0.4 | nt
Cc1cc([N+](=O)[O-])ccc1-c1ccc(C2Nc3ccccc3C(=O)N2O)o1 (stereo not drawn) | 1.2 | 167.6* | -12.4 | 0.3 | 7.4
C/C=C/c1ccc(OCCOc2cc(C=O)ccc2OC)c(OC)c1 | -45.5 | 39.3* | 38.1 | nt | 2.2
N#CC(c1cccc(Cl)c1)c1ccc2c(C(F)(F)F)cc(C(F)(F)F)nc2n1 (stereo not drawn) | -0.4 | -0.1 | 96.8* | nt | 96.6*
CCN(CC)CCN1C(=O)/C(=C\c2ccc(Cl)c([N+](=O)[O-])c2)SC1=Nc1ccc(OC)cc1 | 6.5 | -1.4 | 92.9* | -0.2 | -6.2
